IL1B secr inh: blocks inflammasome-driven IL-1 beta release | THP-1 LPS/ATP IL-1B secretion, AlphaLISA, 16 h; stronger effect = lower value | activity change, % at 57.5 µM | 4.7% of 360,000 active; in the data active = activity change below about -50%; inconclusive = mostly about -30% to -49%; also: % is scaled to controls: 0 for no effect and ±100 for the full control effect
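Secreted IL-1B measured by AlphaLISA bead assay after 16 h compound exposure of THP-1 cells; compounds (final up to 57.5 uM) added 1 h before LPS (250 ng/mL) and ATP (1.25 mM) stimulation; lower signal means less secretion.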
MCF10A rereplic: induces DNA re-replication in MCF 10a normal breast cells | MCF 10A DNA re-replication, Hoechst nuclear intensity, 48 h | Potency, µM (top dose mostly 46.1 µM), for inactives: at the highest dose activity, positive = re-replication, actives largely listed as activators | 2.9% of 350,000 active | AID 624296; also: potency is read from the fitted curve at half-maximal effect; % of control where 0% means no effect; nearly all actives have a fitted effect of over 50% in size
SW480 rerep: inducers of DNA re-replication in SW480 colon cancer cells. Potency, µM (doses to about 46.1 µM), for inactives: at the top dose re-replication activation, actives largely listed as activators. 1.8% of 340,000 active. SW480 DNA re-replication, Hoechst DNA content imaging, 48 h; also: potency is read from the fitted curve at half-maximal effect; % of control where 0% means no effect; nearly all actives have a fitted effect of over 55% in size
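Treated cells incubate 48 hr (37 C, 5% CO2), are stained 40 min with Hoechst, and nuclear fluorescence is enumerated; a rise in nuclei with high DNA signal marks re-replication.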
Gal4-VP16 FLuc: counter-screen for ROR gamma inhibitors: Gal4-VP16 reporter; Drosophila S2 Gal4-VP16 UAS-luciferase, luminescence, 20 h; Potency, µM (doses to about 53.6 µM), for inactives: at the top dose activity, negative = inhibition, actives largely listed as inhibitors; 3.5% of 310,000 active; AID 2546;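 also: Gal4-VP16 expression switched on by copper sulfate through the metallothionein promoter; potency is read from the fitted curve at half-maximal effect; % is scaled to controls: 0 for no effect and ±100 for the full control effect; nearly all actives have a fitted effect of over 50% in size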
RORgamma inh: ROR gamma (mouse) transcription inhibition; P51450; Drosophila S2 Gal4-RORgamma UAS-luciferase reporter, 20 h; Potency, µM (top dose mostly 53.6 µM), inactives show top-dose activity change, negative = inhibition, usual class: inhibitors; 5.4% of 310,000 active; AID 2551; also: potency is read from the fitted curve at half-maximal effect; % is scaled to controls: 0 for no effect and ±100 for the full control effect; nearly all actives have a fitted effect of over 60% in size
Target sequence (P51450 whole entry, looked up, the tested form may be a part): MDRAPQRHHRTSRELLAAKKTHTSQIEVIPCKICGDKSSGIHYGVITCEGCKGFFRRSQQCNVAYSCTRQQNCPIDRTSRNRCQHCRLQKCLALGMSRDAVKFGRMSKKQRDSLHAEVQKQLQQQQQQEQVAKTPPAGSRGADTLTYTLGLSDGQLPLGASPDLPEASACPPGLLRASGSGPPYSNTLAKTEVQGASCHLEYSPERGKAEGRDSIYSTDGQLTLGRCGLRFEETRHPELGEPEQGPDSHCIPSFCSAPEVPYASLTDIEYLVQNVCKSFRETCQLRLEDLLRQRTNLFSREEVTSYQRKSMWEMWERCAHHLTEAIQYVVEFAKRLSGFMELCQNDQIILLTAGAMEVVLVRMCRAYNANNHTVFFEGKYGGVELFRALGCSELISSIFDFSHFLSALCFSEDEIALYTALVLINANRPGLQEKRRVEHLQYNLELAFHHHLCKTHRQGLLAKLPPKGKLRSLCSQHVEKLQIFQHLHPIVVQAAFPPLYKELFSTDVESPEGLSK
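Stably transfected Drosophila Schneider cells are the test system, with ROR gamma fused to Gal4 and luciferase under UAS control; luminescence is read after 20 hr of 700 uM copper sulfate induction at ambient temperature.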
An asterisk follows results filed as active; ? = inconclusive; · = no result given; [ ] = remark or other dose. Sampled rows, rich in hits. Any-hit rate of the full collection: about 11%. Unless noted, calls follow the shape of the dose curve; as a rule, active = well fitted curve in the direction sought with a large enough effect; inconclusive = small, poorly fitted or top-dose-only effect, or another doubt; inactive = no such curve, though single readings can be large; an effect the other way counts as inactive or inconclusive.

SMILES | IL1B secr inh | MCF10A rereplic | SW480 rerep | Gal4-VP16 FLuc | RORgamma inh
COc1cc(NC(=O)Nc2cccc(Cl)c2)c(C(=O)O)cc1OC | -6 | -3% | 1% | 1% | ?
COc1ccc([C@@]23Oc4cc(OC)cc(OC)c4[C@]2(O)[C@H](O)[C@H](C(=O)N(C)C)[C@H]3c2ccccc2)cc1 | -3 | ? | ? | · | ·
CCc1nccn1CCC(=O)N1CCCC(N2CCN(c3cccc(Cl)c3)CC2)C1 (stereo not given) | 13 | 8% | -7% | 27% | 7%
CN(CC(=O)Nc1cccc(F)c1)C(=O)c1ccccc1-n1cnnn1 | 29 | -20% | -14% | · | ·
COC(=O)c1cccc(CN2C(=O)C(C)Oc3ccc(C)cc32)c1 (stereo not given) | 2 | · | · | · | ·
O=C(/C(N=Nc1cccc(C(F)(F)F)c1)=C(/O)c1cccs1)C(F)(F)F | -62* | 21µM* | -9% | ? | ?
CCC(=O)c1ccc(N2CCN(C(=O)c3cccs3)CC2)c(F)c1 | 7 | 6.5µM* | ? | ? | ?
N#CC1C(=O)NC(=O)CC12CCCCC2 (stereo not given) | -4 | 4% | -6% | · | ·
CC(=O)Nc1ccc(Nc2cc(C)c3ccccc3n2)cc1 | -92* | 7% | 6% | -2% | 27%
COc1cc(/C=C/C(=O)O)ccc1O | -18 | ? | ? | 4% | 2%
COc1cc(/C=N/OCC(=O)NC2CCCCC2C)ccc1OCc1ccc(Cl)cc1 (stereo not given) | ? | 16µM* | -2% | -17% | ?
O=C(Nc1ccc(CN2CCOCC2)cc1)c1ccccc1F | -8 | 12% | -5% | 11µM* | 0.63µM*
CCc1nc2ccc(C(=O)NCCOc3ccc(OC)cc3)cn2c1N(CC)Cc1cccc(Br)c1 | -69* | · | · | · | ·
N[C@@]1(C(=O)O)CO[C@H]2[C@H](C(=O)O)[C@H]21 | · | · | · | -3% | 2%
O=C(CSc1nc(-c2ccco2)cc(C(F)(F)F)n1)Nc1ccc2c(c1)CCC2 | 12 | ? | ? | -8% | 41%
CC(C)(C)N(Cc1ccccc1)C(=O)COC(=O)c1ccc(S(=O)(=O)N2CCOCC2)cc1 | 14 | -2% | -5% | · | ·
NCC1CC2c3ccccc3C1c1ccccc12 (stereo not given) | -78* | 13% | 23µM* | -1% | 2%
COC(=O)c1[nH]c2ccc(Br)cc2c1NC(=O)CN1CCCc2ccccc21 | -53* | ? | ? | 0% | 41%
COC(=O)[C@@H]1C=C[C@H](C)[C@H](CCOc2ccccc2)O1 | · | · | · | -1% | -19%
Cc1ccc(S(=O)(=O)N2CCC(=O)N([C@H](COCc3cccc(C)c3)Cc3ccccc3)CC2)cc1 | · | · | · | -6%[40.7 µM] | -2%[40.7 µM]
Cc1ccc(Nc2nc(NCc3ccco3)c3ccccc3n2)cc1 | -109* | ? | ? | -13%[10 µM] | ?
O=C(CN1C(=O)c2ccccc2S1(=O)=O)c1ccc(F)cc1 | 12 | 1% | 0% | 5µM* | 7.9µM*
Cc1occc1C(=O)O/N=C(\N)c1ccccc1 | · | -3% | 6% | 10µM* | ?
CCCc1nnc(NC(=O)c2cc3ccccc3o2)s1 | -8 | 8% | 0.26µM* | ? | -24%
Cc1cccc(C)c1-n1nnnc1C1(C)CCC(=O)N1CCc1ccc(O)cc1 (stereo not given) | 33 | · | · | · | ·
SMILES | IL1B secr inh | MCF10A rereplic | SW480 rerep | Gal4-VP16 FLuc | RORgamma inh
CCCNC(=O)C1(C)CCN(C(=O)c2cccc(Cl)c2)C1 (stereo not given) | 15 | · | · | · | ·
COc1cc(Nc2c3c(nc4ccccc24)CCCC3)cc(OC)c1OC | ? | 0% | 0% | 9% | 11µM*
Cc1c(NC(=O)Nc2ccc(Cl)c(Cl)c2)sc(=S)n1C | -97* | ? | 3% | · | ·
CCCn1cnc2sc(CC)cc2c1=O | -3 | 4% | ? | -7% | 35%
O=C(CSc1nnc(CNC(=O)c2ccc(F)cc2)o1)NCC1CCCO1 (stereo not given) | 0 | 1% | -8% | -5% | -10%
COc1ccccc1CNC(=S)NCc1ccc(F)cc1 | -8 | 8% | -2% | 7.9µM* | 7.1µM*

High-throughput results from PubChem.
